The structures appear in SMILES notation. Among all 280,000 compounds or so, about 540 (0.19%) were called active. Where a call stands in place of a potency, no number is given. Inconclusive results (about 2%) are left out. Calls follow the shape of the dose curve; as a rule, active = well fitted activation curve with a large enough effect; inconclusive = small, poorly fitted or top-dose-only effect; inactive = flat fitted curve, though single readings scatter. The sample as a whole holds a higher share of actives than the screen did.
Potency is read from the fitted curve at half-maximal effect.

This assay can be described thus: Quantitative High-Throughput Screen for Regulators of Epigenetic Control. Also: nearly all actives have a fitted effect of over 60% in size. As to conditions: murine LDR cells, GFP reporter derepression, 30 h; series mostly up to 53.9 µM. A digest of the protocol: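 Murine LDR cells bearing a silenced CMV-driven GFP reporter were exposed to compound for 30 h at 37 C. After PBS washes, GFP-positive cells (20-120 um objects) counted by laser-scanning microplate cytometry.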
As for `Cn1c(C(=O)Nc2cccc(C(F)(F)F)c2)cc2c(=O)n3ccccc3nc21`, the Potency entry is “inactive”.

Take `COc1ccc(C2C(=O)N(C3CCCCCC3)CC(=O)N2CCc2ccc(Cl)cc2)cc1OC` (centres undefined): the Potency result was “inactive”.

On to `CCCC(=O)Nc1cc(C(=O)NCc2ccc(OC)cc2)ccc1S(=O)(=O)c1ccc(Cl)cc1`, for which the Potency entry is “inactive”.

For `N#Cc1ccccc1Cn1cnc2nc3c(cc2c1=O)CCCC3`, the Potency result was “inactive”.

Take `Cc1cccc(C(CC(=O)NCC2(c3ccccc3)CCCC2)c2ccccc2)c1O` (centres undefined): the Potency result is “inactive”.

Take `COc1ccc(CCN2C(=O)c3oc4cc(C)cc(C)c4c(=O)c3C2c2ccccc2F)cc1OC` (centres undefined): the Potency entry was “inactive”.

For `CCOC(=O)C1CCCN(S(=O)(=O)c2cc(-c3cc(C)no3)ccc2OC)C1` (centres undefined), the Potency result was “inactive”.

Regarding `COc1ccc(NC(=O)CCNS(=O)(=O)c2ccc3c(c2)CCCC(=O)N3)cc1Cl`, the Potency entry is “inactive”.

In the case of `COc1cc(NC(=O)Cn2c(=O)n(Cc3ccco3)c(=O)c3oc4ccccc4c32)cc(OC)c1`, the Potency result was “inactive”.

For `COc1cccc(N=C2SC(C(=O)Nc3cccc(Cl)c3)CC(=O)N2C)c1` (centres undefined), the Potency entry was “inactive”.

As to `COc1ccccc1CN1CCC(CNC(=O)c2cnn(-c3ccccc3Cl)c2C2CCN(C(=O)OC(C)(C)C)CC2)CC1`, the Potency entry is “inactive”.

For the compound `CCOc1ccc(CNCc2c(C(=O)O)c(C)n(Cc3cccc(OC)c3)c2C)cc1OC`, the Potency entry is “inactive”.

For `Nc1ccc2c3c(cccc13)C(=O)NC2=O`, the Potency was 17.8 µM (active).

On to `COc1ccc(C(C[N+](=O)[O-])n2nc(C)cc2C)cc1` (centres undefined), for which the Potency was 12.6 µM (active).

In the case of `COc1cccc(Cn2c(CNS(=O)(=O)c3ccc(Cl)s3)nc3cccnc32)c1`, the Potency entry was “inactive”.

`CCCCNc1ccc(-c2nc(-c3ccncc3)no2)cc1[N+](=O)[O-]`: the Potency entry is “inactive”.

As to `COc1ccc(Cc2nc3ccc(C(=O)NCc4ccc(OC)cc4OC)cc3o2)cc1`, the Potency result was “inactive”.

In the case of `COc1cccc(-c2nnc(SCC(=O)N3CCC(C)CC3)o2)c1`, the Potency result was “inactive”.

Turning to `Cc1cc(Nc2cccc(C(F)(F)F)c2)nc2ccc(NC(=O)c3ccc(=O)[nH]c3)cc12`, the Potency result was “inactive”.

As for `CC(C)(C)c1ccc(OCC(=O)N2CCC(c3nc4ccccc4s3)CC2)cc1`, the Potency entry is “inactive”.

On to `COC(=O)c1ccc(C2C(C(=O)Nc3ccccc3)=C(C)Nc3nc4ccccc4n32)cc1` (centres undefined), for which the Potency entry was “inactive”.

`CCCCn1c(=O)c2oc3ccccc3c2n(CC(=O)Nc2ccccc2OC)c1=O`: the Potency entry is “inactive”.

`CN(C)CCCn1c(-c2ccc(Cl)cc2)csc1=Nc1ccccc1`: the Potency result is “inactive”.

`CCOC(=O)c1c(C)[nH]c(CCC(=O)Nc2ccc(OC)c(OC)c2)c1C`: the Potency result is “inactive”.

On to `CCOC(=O)C(=CNc1cccc(C)n1)C(=O)OCC`, for which the Potency result is “inactive”.

`CCOC(=O)c1ccc(NC(=O)CSc2nc3c([nH]c4ccccc43)c(=O)n2C)cc1`: the Potency result is “inactive”.

Take `Fc1ccc(-n2ncc3c(Nc4ccc(Oc5ccccc5)cc4)ncnc32)cc1`: the Potency result is “inactive”.

Take `Cc1ccc(-c2cnc(NCc3ccc(C(C)C)cc3)n2C)cc1`: the Potency entry is “inactive”.

As to `CC(C)(C)c1ccc(C(=O)N2CCC(c3nc(-c4ccc(S(=O)(=O)N5CCCC5)cc4)no3)CC2)cc1`, the Potency entry is “inactive”.

The record behind these values is PubChem BioAssay AID1865 (National Center for Advancing Translational Sciences (NCATS), 2009).
